The values that follow come from PubChem BioAssay AID2653 (National Center for Advancing Translational Sciences (NCATS), 2010).

The structures appear in SMILES notation. Records with an inconclusive call do not appear. Active and inactive are the calls of the source. Calls come from the whole dose curve; as a rule, active = well fitted curve in the direction sought with a large enough effect; inconclusive = small, poorly fitted or top-dose-only effect, or another doubt; inactive = no such curve, though single readings can be large or run the other way.

A short description of the experiment: Secondary Assay for Activators of Human Pyruvate Kinase M2 isoform - Cell Titer Glo Cytotoxicity for Probe SAR. The note with it: HeLa viability, CellTiter-Glo ATP luminescence, 24 h; series mostly up to 58.2 µM. How it is done: NIH Chemical Genomics Center [NCGC]
Matthew G. Vander Heiden, M.D., Ph.D. [Harvard Medical School, 77 Avenue Louis Pasteur, Boston, MA 02115]
We have identified a series of activators of the M2 isoform of human pyruvate kinase. The assay described here examines the cytotoxicity of these compounds by measuring the total ATP content of Hela cells after 24 hrs of exposure to compound.
500 Hela cells/ 4ul in media (DMEM with high glucose, 10% FBS, 1x Pen Strep, 1x NEAA) were dispensed into a white solid 1536-microwell plate with a Thermo Multidrop. The plates were incubated at 37 degrees Celsius for 24 hours. The cells were then treated with compounds using the Kalypsys pin tool, delivering 23 nl of test compounds and the control doxorubicin. The plates were then incubated for an additional 24 hours at 37 degrees C after which 4 ul of Promega Cell-Titer Glo was dispensed using the Thermo Multidrop. The plates were incubated at room temperature for 10 min before reading luminescence on the Perkin Elmer ViewLux with images collected with 2x binning and a 5 sec exposure time.
Background: ATP-based viability assays read luminescence as a measure of living cells.
`COc1ccc(N2C(=O)c3ccccc3C2=O)cc1`: the result was inactive.

As for `O=S(=O)(c1ccc2c(c1)OCCO2)N1CCN(S(=O)(=O)c2c(F)cccc2F)CC1`, the compound was classed as inactive.

For `Cc1ccc(-c2nc3cnccn3c2Nc2ccc(C(C)C)cc2)o1`, the outcome was inactive.

As for `Cc1ccc(Nc2c(-c3ccsc3)nc3c(C)cccn23)cc1`, the outcome was inactive.

`Cc1ccc(NS(=O)(=O)c2ccc3c(c2)CC(=O)N3C)cc1C`: the call was inactive.

For the compound `Cc1ccc(NS(=O)(=O)c2cc3c(cc2-c2cn[nH]c2)NC(=O)CO3)cc1C`, the compound was classed as inactive.

As for `Cc1ccc(Cl)cc1NS(=O)(=O)c1cc2c(cc1Cl)CCC(=O)N2`, the call was inactive.

Take `Cc1ccc(NS(=O)(=O)c2ccc3c(c2)CCC(=O)N3)cc1F`: the compound was called inactive.

Consider `CC(=O)N1CCc2cc(S(=O)(=O)Nc3ccc(C)c(C)c3)ccc21`, for which the compound was classed as inactive.

`O=C1CCc2cc(S(=O)(=O)Nc3ccc4c(c3)CCC4)ccc2N1`: the compound was called inactive.

Turning to `CCNc1cccc(S(=O)(=O)N2CCN(S(=O)(=O)c3ccc4c(c3)OCCO4)CC2)c1`, the compound was classed as inactive.

For the compound `Cn1c2cc(S(C)=O)sc2c2cnn(Cc3cccc(O)c3)c(=O)c21` (stereo not given), the compound was classed as inactive.

Turning to `O=C1CCc2cc(S(=O)(=O)Nc3cccc(F)c3)ccc2N1`, the compound was called inactive.

Consider `Cc1ccc(NS(=O)(=O)c2ccc3c(c2)CCC(=O)N3)cc1`, for which the call was inactive.

For `O=C1CCc2cc(S(=O)(=O)Nc3ccc4ncccc4c3)ccc2N1`, the call was inactive.

Consider `Cc1ccc(NS(=O)(=O)c2ccc3ccccc3c2)cc1C`, for which the call was inactive.

Consider `Cc1ccc(NS(=O)(=O)c2ccc3[nH]c(=O)[nH]c3c2)cc1C`, for which the outcome was inactive.

Take `O=C1c2ccccc2C(=O)N1c1cccc(O)c1`: the call was inactive.

For the compound `Cc1ccc(NS(=O)(=O)c2cc3c(cc2-c2ccsc2)NC(=O)CO3)cc1C`, the result was inactive.

`COc1cccc(NS(=O)(=O)c2ccc3c(c2)CCC(=O)N3)c1`: the result was inactive.

On to `Cc1cccc(NS(=O)(=O)c2ccc3c(c2)CCC(=O)N3)c1`, for which the compound was called inactive.

Take `Cn1c2cc(S(C)=O)sc2c2cnn(Cc3cccc(N)c3)c(=O)c21` (stereo not given): the compound was classed as inactive.

For `O=C1CCc2cc(S(=O)(=O)Nc3ccccc3-c3ccccc3)ccc2N1`, the compound was called inactive.

For the compound `CSc1cc2c(s1)c1cnn(Cc3cccc(N)c3)c(=O)c1n2C`, the compound was called inactive.

Take `Cc1ccc(-c2nc3cccc(C)n3c2Nc2ccc(F)cc2)o1`: the call was inactive.

With `Cc1ccc(NS(=O)(=O)c2cc3c(cc2N2CCC2)NC(=O)CC3)cc1C`, the result was inactive.

Regarding `COc1ccc(NS(=O)(=O)c2ccc3c(c2)CCC(=O)N3)cc1`, the compound was classed as inactive.

`Cc1ccc(NC(=O)c2ccc3c(c2)CCC(=O)N3)cc1C`: the call was inactive.

Consider `O=C1c2ccccc2C(=O)N1c1ccc2ncccc2c1`, for which the compound was classed as inactive.

On to `CC(=O)N1c2ccc(S(=O)(=O)Nc3ccc(C)c(C)c3)cc2CC1C` (stereo not given), for which the outcome was inactive.

Turning to `Cc1ccc(NS(=O)(=O)c2cccc(Cl)c2)cc1C`, the result was inactive.

`Cc1ccc(NS(=O)(=O)c2ccc3c(c2)CCN(C(=O)C(F)(F)F)C3)cc1C`: the call was inactive.

As for `Cc1ccc(NS(=O)(=O)c2ccc3c(c2)CCC(=O)N3)cc1Cl`, the compound was called inactive.

Regarding `Cc1ccc(NS(=O)(=O)c2ccc3c(c2)CCO3)cc1C`, the compound was classed as inactive.

As for `O=C1c2ccccc2C(=O)N1c1ncccc1O`, the call was inactive.

With `Cc1ccccc1Nc1c(-c2ccc(Cl)s2)nc2ccccn12`, the call was inactive.

Turning to `Cc1cccc(OC2=NS(=O)(=O)c3ccccc32)c1`, the result was inactive.

Consider `O=C1c2ccccc2C(=O)N1c1cccc(Cl)c1`, for which the call was inactive.

With `O=C1CCc2cc(S(=O)(=O)Nc3cccnc3)ccc2N1`, the call was inactive.

Consider `Cc1ccc(N[S+](=O)([O-])c2cc3c(cc2CCc2ccccc2)NC(=O)CO3)cc1C`, for which the compound was classed as inactive.
